Results as given in the OligoGym collection.
Also: reference of the scale not given here.

The sequences below were run against ANKRD53 (assay: pooled miR-30 sensor sort-seq; sequence = guide strand). Settings: shRNA.
For AAACTTGTACTCCTCTACCAGG, the sensor-assay potency score (higher = more potent) was -1.13.
Work on TTGACCTTGATACTCAATCAGG yielded a sensor-assay potency score (higher = more potent) of -0.673.
TCTGATAGCAGCTTCTCTGAGA showed a sensor-assay potency score (higher = more potent) of -0.337.
In the case of TTTCTGATAGCAGCTTCTCTGA, the sensor-assay potency score (higher = more potent) is reported as -1.05.

Each sequence was assayed against ANTXR1 in the same assay as above. Settings: shRNA.
TTGATAATCACAGTGCAGCAGA gave a sensor-assay potency score (higher = more potent) of -0.3.
In the case of TGTCTCTACACTGTGAGCCTGG, the sensor-assay potency score (higher = more potent) is reported as -0.327.
In the case of TTTTCCATCAGTAAACACCTGC, the sensor-assay potency score (higher = more potent) is reported as 0.177.
TTGAGTTTCTTACCACACCAGG gave a sensor-assay potency score (higher = more potent) of -1.02.
TTGGAGAGTACCACTTCCGGGG gave a sensor-assay potency score (higher = more potent) of -0.563.
Sequence TTATTGATTAAACAGATCCAGA has a sensor-assay potency score (higher = more potent) of -1.04.
Sequence TTATATTCTGCCTTGTTCCAGA has a sensor-assay potency score (higher = more potent) of -0.0343.
Work on TAAAGTGAGTGAATGAAGCTGG yielded a sensor-assay potency score (higher = more potent) of 0.662.
For TTGTATACACACACATGCCTTA, the sensor-assay potency score (higher = more potent) was -0.352.
For TTCTCATTGAGTGTGACCGAGT, the sensor-assay potency score (higher = more potent) was -0.633.
In the case of TCATTGATCTTGAAGCTGCAGA, the sensor-assay potency score (higher = more potent) is reported as -0.552.

The sequences below were run against ANXA11 in the same assay as above. Settings: shRNA.
With TCTGATGTCCAGGAGGTCGGTC the sensor-assay potency score (higher = more potent) was -0.593.
TTTGATCAAATCCTTGCCGTAA gave a sensor-assay potency score (higher = more potent) of -0.559.
With TCTAGGACGGTGAATCTCGGGG the sensor-assay potency score (higher = more potent) was -0.586.
For TAGGATCTGCTGCCGCTGCTTG, the sensor-assay potency score (higher = more potent) was -0.946.
In the case of TTGAACTTGGACTCGTCTGTTC, the sensor-assay potency score (higher = more potent) is reported as -0.177.
For TATCTCATAAATGTCAAAGAGG, the sensor-assay potency score (higher = more potent) was -1.14.
ATACTCTGATCTGATGTCCAGG showed a sensor-assay potency score (higher = more potent) of -0.494.
With TTCTGCTTTGTAGGCTCTGTTT the sensor-assay potency score (higher = more potent) was -1.4.
With ATCTTCAGCAGAATCTTCCGGT the sensor-assay potency score (higher = more potent) was 0.075.
For TTCATCAGTGCCAACCCCCTTG, the sensor-assay potency score (higher = more potent) was 0.00983.
For TATTTTAGCAGCAAGAGGCTGT, the sensor-assay potency score (higher = more potent) was 0.315.
With TCGTGGTACAGCGACTTGCCGT the sensor-assay potency score (higher = more potent) was -1.23.
In the case of TCTTGAGACATTTCACCACGGC, the sensor-assay potency score (higher = more potent) is reported as -0.11.
For TAAATGTCAAAGAGGACTGGGG, the sensor-assay potency score (higher = more potent) was -0.276.
For TCCGCTTATACTCTGATCTGAT, the sensor-assay potency score (higher = more potent) was -0.656.
For TATACTCTGATCTGATGTCCAG, the sensor-assay potency score (higher = more potent) was -0.656.
In the case of ATGCTCTTCTCAATGTCCCGGC, the sensor-assay potency score (higher = more potent) is reported as -0.72.
In the case of TTGAAAACTGCTACCAGGTGGG, the sensor-assay potency score (higher = more potent) is reported as -0.0336.
TTGAACTGCCCCGCATAGGTGG gave a sensor-assay potency score (higher = more potent) of -0.724.
For TTAGAAACAGACATTCTTTTGG, the sensor-assay potency score (higher = more potent) was 0.574.
For TATTCTTGAGACATTTCACCAC, the sensor-assay potency score (higher = more potent) was 0.412.
With TTTAATTCTCGGATGTGCTCAT the sensor-assay potency score (higher = more potent) was 0.906.

These sequences were tested against ANXA5 in the same assay as above. Settings: shRNA.
TTGGTCATGAGCATGCTAGTAT showed a sensor-assay potency score (higher = more potent) of -0.14.
Work on TTCTTCATAAACTTGTTTGATG yielded a sensor-assay potency score (higher = more potent) of -0.36.
For TACTTGTCAAACACCTTTCTCA, the sensor-assay potency score (higher = more potent) was 0.224.
